The results in this text go back to ChEMBL document CHEMBL3988442, “University of Dundee, Small-Polar-MMV Screening Library” (2021).

In all, about 48,000 compounds went through this assay and about 13,000 (27%) showed an effect of 50% or more. The list shows a part of the results.

The assay deals with Wolbachia pipientis. The assay is described as follows: Anti-Wolbachia Cell-Based Screen. The class given is functional. The arrangement: scale not given: in the data most compounds retested in dose-response had high values. As to conditions: 5 µM.
Regarding `N#CCCN(Cc1cccnc1)C(=O)c1ccc(OCC2CC2)cc1`, the “Percent Effect” value was -3.781%.

For the molecule `O=C(O)C(F)(F)F.O=C(O)C(F)(F)F.O=C(c1ccco1)N1CC[C@@H](N2CCOCC2)[C@@H]1Cc1ccncc1`, the “Percent Effect” value worked out at 0.4302%.

Take `CC(C)CN1CCc2[nH]cnc2C12CCN(C(=O)c1ccccn1)CC2`: the “Percent Effect” value is listed as 2.853%.

On to `COC1CCCN(C(=O)c2sc(CC(C)C)nc2C)C1` (centres undefined), for which the “Percent Effect” value is -1.564%.

Take `CN1CCN(Cc2cn3c(n2)CN(C(=O)N2CCCC2)CC3)CC1`: the “Percent Effect” value was -9.344%.

As for `CC(O)CN1CCN(C(=O)c2ccc3c(c2)COC3)CC1` (centres undefined), the “Percent Effect” value amounted to -5.873%.

In the case of `CCc1ncncc1C(=O)NCCNc1ncnc2sccc12`, the “Percent Effect” value was found to be -23.73%.

With `CCOCC1CN(Cc2ccco2)Cc2ccnn2C1` (centres undefined), the “Percent Effect” value is listed as -17.9%.

On to `O=C(NCCC(O)c1cccs1)c1ccc(Br)o1` (centres undefined), for which the “Percent Effect” value is -2.242%.

For the molecule `CC(C)c1ccc(C(=O)N2CCOCC2CC(=O)c2ccco2)cn1` (centres undefined), the “Percent Effect” value was 178.1%.

`CCOc1ccccc1CNC(=O)NCC(c1cnn(C)c1)N(C)C` (centres undefined): the “Percent Effect” value stood at -20.46%.

For the molecule `Cc1cccc(N2N=C(C(=O)NC(C)Cc3ccco3)CCC2=O)c1` (centres undefined), the “Percent Effect” value is given as 19.33%.

Take `CC(NC(=O)c1cccc[n+]1[O-])c1ccc2c(c1)CCC(=O)N2` (centres undefined): the “Percent Effect” value was -1.39%.

In the case of `OCc1cc2ccccc2nc1NCC1(O)CCC1`, the “Percent Effect” value is reported as 2.986%.

As for `CCn1cnnc1CNC(=O)NCC(O)c1ccc(OC)cc1` (centres undefined), the “Percent Effect” value came to 3.56%.

Consider `COc1cc(-c2nc3c([nH]2)CCCNC3=O)cc(OC)c1OC`, for which the “Percent Effect” value came out at 91%.

In the case of `Cc1ccc(C(=O)NCC2Cc3ccccc3O2)cc1S(C)(=O)=O` (centres undefined), the “Percent Effect” value was -52.49%.

Take `CN(CCN1CCCCCC1)C(=O)c1cc(CN2CCC(O)CC2)on1`: the “Percent Effect” value is reported as -8.784%.

With `Cc1nn(C)c(C)c1NC(=O)CN1CCc2c(nc(C(C)C)n2C)C1`, the “Percent Effect” value was -19.45%.

On to `CSCC(=O)N1CCOC(c2nc(C)n[nH]2)C1` (centres undefined), for which the “Percent Effect” value stood at 81.74%.

Consider `Cc1cccc(C(=O)N2CCCCC2c2nc(C)cs2)n1` (centres undefined), for which the “Percent Effect” value is 80.1%.

In the case of `Cc1nccc([C@H]2C[C@@H]3CCN(S(=O)(=O)C4CC4)C[C@H]3O2)n1`, the “Percent Effect” value is given as 101.1%.

Consider `CCCN1CCCn2c(nc(CNC(=O)N3CCCC3)cc2=O)C1.O=C(O)C(F)(F)F`, for which the “Percent Effect” value is 1.555%.

Consider `Cc1ccccc1CNC(=O)CN1CCCC(Cc2nccn2C)C1` (centres undefined), for which the “Percent Effect” value is reported as 107%.

For the molecule `Cc1cc(C2CCCN(C(=O)CCc3cscn3)C2)n[nH]1` (centres undefined), the “Percent Effect” value stood at 93.55%.

Regarding `CCn1nc(CC(C)C)cc1C(=O)N1C[C@H](O)[C@@H](N2CCCCC2)C1`, the “Percent Effect” value came out at -3.036%.

As to `OCC1CCCN1c1cc(NCCNc2ccccn2)ncn1` (centres undefined), the “Percent Effect” value came to 1.6%.

On to `Cc1cnn(CC2CN(CCS(=O)(=O)c3ccccc3)CCO2)c1` (centres undefined), for which the “Percent Effect” value is 5.078%.

In the case of `CCCC(C)CS(=O)(=O)NCc1cccnc1N(C)C` (centres undefined), the “Percent Effect” value is recorded as 13.21%.

Regarding `COc1cc(C(=O)N(CCC#N)Cc2ccccn2)cc(OC)c1C`, the “Percent Effect” value was found to be 1.954%.

In the case of `O=C(O)C(F)(F)F.O=C([C@H]1CCCO1)N1CCCC2(COCCN(c3ccccc3)C2)C1` (some centres undefined), the “Percent Effect” value is on record as 121.5%.

With `CC[C@@]1(O)CCN(C(=O)c2ccsc2)C[C@H]1O`, the “Percent Effect” value is reported as -12.48%.

For the molecule `NCc1cccc(-c2cccnc2C(=O)NCCCN2CCOCC2)c1`, the “Percent Effect” value is 156.6%.

On to `CNC(=O)CN1CCOCC2(CCCN(Cc3ccc(F)cc3)C2)C1.O=C(O)C(F)(F)F.O=C(O)C(F)(F)F` (centres undefined), for which the “Percent Effect” value was 113%.

`CNC(=O)c1nc(Cn2ncc3ccccc3c2=O)no1`: the “Percent Effect” value is reported as -11.19%.

`CCOCc1nnc(NCc2cccc(C)c2)o1`: the “Percent Effect” value is recorded as -20.23%.

As for `CC(C)C(C(=O)N(C)C)c1cccc(Cl)c1` (centres undefined), the “Percent Effect” value was -9.046%.

For the molecule `CCOCC(=O)N1CCc2nc(C)nc(NC(C)C)c2CC1`, the “Percent Effect” value was found to be 81.04%.

In the case of `Cn1cc(C[C@H]2[C@@H](O)CCN2C(=O)c2ccc[nH]2)cn1`, the “Percent Effect” value is recorded as -3.734%.

`Cc1cccc(C)c1NCc1noc(C2CC2)n1`: the “Percent Effect” value was -19.13%.

For the molecule `CN(C(=O)Nc1cccnc1)C1CCN(c2ccc(Cl)cc2)CC1`, the “Percent Effect” value came to 102.5%.

With `CCn1cc(C(=O)NCc2csc(Br)c2)cn1`, the “Percent Effect” value is -5.042%.

Take `Cc1ccc(C(C)NC(=O)Cc2c(C)nc3cc(=O)[nH]n3c2C)s1` (centres undefined): the “Percent Effect” value is 3.622%.

Take `O=S(=O)(C1CC1)N1CCn2c(Cn3cccn3)cnc2C1`: the “Percent Effect” value was 7.108%.

Take `Cn1ccc(CN2CCC(CN3CCOCC3)CC2)cc1=O`: the “Percent Effect” value is 93.59%.

In the case of `CC1=N[C@@]2(CC[C@@H]3CN(Cc4ccc(C)cc4)C[C@@H]32)C(=O)N1CC1CC1.O=C(O)C(F)(F)F`, the “Percent Effect” value was 104.5%.

As for `CNC(=O)C1(CCCc2cccnc2)CCCCN1` (centres undefined), the “Percent Effect” value is listed as -7.533%.

For the molecule `CNC(=O)c1ccc(NC(=O)NC(C)c2cc(C)oc2C)cc1` (centres undefined), the “Percent Effect” value was -7.2%.

Take `O=C(c1[nH]nc(C2CC2)c1Cl)N1CCCC1`: the “Percent Effect” value turned out to be -9.749%.

For `COc1ccc(CCNC(=O)C2CCCOC2)c(Cl)c1` (centres undefined), the “Percent Effect” value is given as 0.5663%.

In the case of `COCCN1CC[C@H]2CN(c3cc(OC)ncn3)C[C@@H]2C1=O.O=C(O)C(F)(F)F`, the “Percent Effect” value is listed as -11.01%.

On to `COc1cccc(OCC(=O)N(C)c2cccnc2)c1`, for which the “Percent Effect” value is reported as 104.9%.

Regarding `CN(C)CCCn1ccnc1C1CCN(C(=O)Cc2cccnc2)CC1`, the “Percent Effect” value stood at -18.68%.

`CC(=O)N1CCN(C(=O)c2c(Cl)c3ccccc3n2C)CC1`: the “Percent Effect” value is on record as 8.743%.

As to `CCc1nc(C)c(C(=O)NCCNc2cnccn2)s1`, the “Percent Effect” value was found to be 1.537%.

`CN(Cc1ccc2c(c1)OCO2)C(=O)c1ccc(C2CCCO2)s1` (centres undefined): the “Percent Effect” value is reported as -6.874%.

With `CC(C)c1nnc(NCc2cc3n(n2)CCN(C2CCCCC2)C3)s1`, the “Percent Effect” value is given as 8.692%.

With `CCS(=O)(=O)N1CCC[C@]2(C(=O)N(C)C)CN(c3ccccn3)C[C@@H]2C1.O=C(O)C(F)(F)F`, the “Percent Effect” value is on record as -14.88%.

Take `Cc1nc(C(F)(F)F)nc(N2CCC(O)(C(=O)O)CC2)c1C`: the “Percent Effect” value is reported as -14.39%.

With `c1csc(-c2nc(CN3CCCC3Cn3cncn3)co2)c1` (centres undefined), the “Percent Effect” value is recorded as 2.244%.

Turning to `CN(CCO)Cc1nnc(C2CCN(C(=O)c3ccccc3)CC2)n1C`, the “Percent Effect” value is 8.451%.

Turning to `Cc1nn(C)c(C)c1C1CCCN1c1ncnc2[nH]ccc12` (centres undefined), the “Percent Effect” value came out at 1.551%.

As for `Cc1ccc(CN2CCc3onc(C(=O)NC(C)C)c3C2)o1.O=C(O)C(F)(F)F`, the “Percent Effect” value is 106.2%.

For the molecule `CC(C)N1CCC(c2cnc(-c3cn[nH]c3)cn2)CC1`, the “Percent Effect” value is reported as 107.4%.

For the molecule `O=C(c1ccc(O)nc1)N1CCc2ccc(O)cc2C1`, the “Percent Effect” value was -1.234%.

Regarding `Cc1cnn(CCNCc2nc(COc3ccc(F)cc3)no2)c1`, the “Percent Effect” value was -9.095%.

Take `CC(=O)c1c(C)nn(CC(=O)N2Cc3cnc(CC(C)C)nc3C2)c1C`: the “Percent Effect” value is -0.1145%.

Take `Cc1n[nH]c(C)c1CC(=O)N1CC[C@@](C)(O)[C@@H](Cc2ccccc2)C1`: the “Percent Effect” value is recorded as -1.869%.

On to `CC(C)(C)C(=O)Cn1nc(C2CC2)cc(C(F)(F)F)c1=O`, for which the “Percent Effect” value is 3.486%.
